According to PubChem BioAssay (NCI):
“And” between values parts separate entries of the source, which are not always exact repeats. Equal values may be shown once. About 83,000 compounds went through this panel and 20% of them were active in at least one assay; those are over-represented in the sample as a whole.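 48-hour exposure, single concentration, 96-well plates; percent growth endpoint where 0 means no net growth. Active: below 10.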 The source made the active and inactive calls.

Key:
Test in all cases: NCI-60 one-dose screen, 48 h (100 = growth as untreated, 0 = no growth, -100 = all killed)
Conditions in all cases: 10 µM unless noted
NCI-H23 lung = tested on: NCI-H23 lung
NCI-H226 lung = tested on: NCI-H226 lung
NCI-H322M lung = tested on: NCI-H322M lung
HOP-62 NSCLC = tested on: HOP-62 NSCLC
NCI-H460 lung = tested on: NCI-H460 lung
HOP-92 NSCLC = tested on: HOP-92 NSCLC
NCI-H522 lung = tested on: NCI-H522 lung
786-0 renal = tested on: 786-0 renal
COLO 205 colon = tested on: COLO 205 colon
A549/ATCC NSCLC = tested on: A549/ATCC NSCLC

Measured: growth

O=C(N/N=C/c1ccccc1)N/N=C/c1ccccc1
inactive: NCI-H23 lung 118% and 101% | NCI-H226 lung 106% and 78.9% | NCI-H322M lung 103% and 116% | HOP-62 NSCLC 104% and 117% | NCI-H460 lung 118% and 95.1% | HOP-92 NSCLC 100% and 90.3% | NCI-H522 lung 99.5% and 106% | 786-0 renal 118% and 116% | COLO 205 colon 109% and 129%

S=C(S)N1CCCC1
inactive: NCI-H23 lung 108% and 102% | NCI-H226 lung 108% and 111% | NCI-H322M lung 107% and 97.7% | HOP-62 NSCLC 124% and 100% | NCI-H460 lung 62.2% | HOP-92 NSCLC 91.9% and 88% | 786-0 renal 103% and 106% | COLO 205 colon 60.7% and 49.9%
active: NCI-H522 lung 8.09% and -11.7%

c1ccc2cc(C[n+]3ccn(Cc4ccc5ccccc5n4)c3)ccc2c1
1.85% (active) and 44.3% (inactive): HOP-62 NSCLC
-4.2% (active) and 29.2% (inactive): NCI-H23 lung
active: HOP-92 NSCLC -20.1% and -5.22% | NCI-H522 lung -27.4% and 6.58% | COLO 205 colon -38.3% and -35.3%
inactive: NCI-H226 lung 19.6% and 46.4% | NCI-H322M lung 34.8% and 75% | NCI-H460 lung 11.1% and 35.8% | 786-0 renal 30.9% and 76.1%

O=C1C2=C(C(=O)c3ccccc31)C(O)(S(=O)(=O)O)C(O)(S(=O)(=O)O)C1N=CC=CC21 (stereo not drawn)
12.2% (inactive) and 4.17% (active): NCI-H460 lung
inactive: NCI-H23 lung 31.8% and 20.8% | NCI-H226 lung 57% and 68.1% | NCI-H322M lung 44.8% and 16.8% | HOP-62 NSCLC 42.1% and 41.9% | 786-0 renal 32.7% and 20.3% | COLO 205 colon 50.3%
active: HOP-92 NSCLC -2.69%
24.8% (inactive) and -11.8% (active): NCI-H522 lung

O=C(O)CCCCc1ccc([N+](=O)[O-])cc1
inactive: NCI-H23 lung 99.6% and 101% | NCI-H226 lung 120% and 108% | NCI-H322M lung 112% and 96.7% | HOP-62 NSCLC 103% | NCI-H460 lung 96.1% and 120% | HOP-92 NSCLC 77.5% and 83.8% | NCI-H522 lung 91.7% and 103% | 786-0 renal 102% and 96.1% | COLO 205 colon 115% and 113%

CC(=O)Nc1ccc2cc3ccc(NC(C)=O)cc3nc2c1
inactive: NCI-H23 lung 74.2% and 75% | NCI-H226 lung 71% and 69.8% | NCI-H322M lung 64.3% and 46.1% | HOP-62 NSCLC 70.9% and 67% | NCI-H460 lung 93.6% and 106% | HOP-92 NSCLC 60.6% | NCI-H522 lung 74.3% and 77.7% | A549/ATCC NSCLC 107% and 115% | 786-0 renal 63.9% and 52.1% | COLO 205 colon 93.7% and 91.4%

CC1=C(/C=C/C(C)=C/C=C/C(C)=C/C=N/NC(=S)NC(=S)N/N=C/C=C(C)/C=C/C=C(C)/C=C/C2=C(C)CCCC2(C)C)C(C)(C)CCC1
inactive: NCI-H322M lung 85.1% and 63.8%
active: NCI-H23 lung -27.2% and -49.8% | NCI-H226 lung -66.4% and -86.6% | HOP-62 NSCLC -7.59% | NCI-H460 lung 8.37% and -6.69% | HOP-92 NSCLC -0.81% and -9.45% | NCI-H522 lung -84.1% and -88.9% | 786-0 renal -41.4% and -58.8% | COLO 205 colon -79.7%

NC(=S)NN=C1CCC(C2CCCCC2)CC1 (stereo not drawn)
inactive: NCI-H23 lung 103% and 94.1% | NCI-H226 lung 89.1% and 73% | NCI-H322M lung 95.9% and 88.2% | HOP-62 NSCLC 113% and 111% | NCI-H460 lung 106% and 108% | HOP-92 NSCLC 95.7% and 92.3% | NCI-H522 lung 52.2% and 47.2% | 786-0 renal 96.7% and 91.9% | COLO 205 colon 102% and 95%
